Records with an inconclusive call do not appear. The source made the active and inactive calls. Calls follow the shape of the full dose curve.
Legend:
[1] = molecular target: Acetylcholinesterase (Homo sapiens) (UniProt P22303); assay: Acetylcholinesterase (AChE) small molecule antagonists: colormetric cell-based qHTS assay (AID 1347395); also: nearly all actives have a fitted effect of over 30% in size
Procedure, shortened: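 SH-SY5Y cells; cpd 30 min 37 C; + DTNB/acetylthiocholine, 90 min 37 C; colorimetric thiocholine read; qHTS.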

[2] = molecular target: Acetylcholinesterase (Homo sapiens) (UniProt P22303); assay: Acetylcholinesterase (AChE) small molecule antagonists: enzyme-based qHTS assay (AID 1347397); details: Potency: AChE enzyme activity inhibition; outcome: AChE enzyme activity inhibition; also: nearly all actives have a fitted effect of over 55% in size
Procedure, shortened: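 First, recombinant human AChE (50 mU/mL as dispensed) received test compound or DMSO. Second, plates stood 30 min at room temperature. Third, DTNB and acetylthiocholine were added, followed by 10 min at room temperature and colorimetric detection.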

[3] = molecular target: Acetylcholinesterase (Homo sapiens) (UniProt P22303); assay: Acetylcholinesterase (AChE) small molecule antagonists: fluorescence cell-based qHTS assay (AID 1347398); details: Potency: AChE activity; outcome: AChE activity; also: nearly all actives have a fitted effect of over 50% in size
Procedure, shortened: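 Homogeneous quantitative HTS format. SH-SY5Y cells seeded at 2,000 per well settle overnight at 37 C. Compound pretreatment runs 30 min (37 C, 5% CO2); substrate/probe mix then reacts 40 min at RT before reading 490/520 nm.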

[4] = molecular target: Acetylcholinesterase (Homo sapiens) (UniProt P22303); assay: Acetylcholinesterase (AChE) small molecule antagonists: enzyme-based qHTS assay with human liver microsomes (AID 1347399); details: Potency: qHTS inhibition; outcome: qHTS inhibition; also: nearly all actives have a fitted effect of over 60% in size
Procedure, shortened: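 Recombinant human AChE (50 mU/mL in the enzyme mix) and human liver microsomes (0.25 mg/mL final) were preincubated with compound and NADPH (0.25 mg/mL final) for 30 min at 37 C. Acetylthiocholine/DTNB was then added; thiocholine was read colorimetrically after 10 min at room temperature.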
% is scaled to controls: 0 for no effect and ±100 for the full control effect.

Acetylcholinesterase (Homo sapiens), sequence (P22303 whole entry, looked up): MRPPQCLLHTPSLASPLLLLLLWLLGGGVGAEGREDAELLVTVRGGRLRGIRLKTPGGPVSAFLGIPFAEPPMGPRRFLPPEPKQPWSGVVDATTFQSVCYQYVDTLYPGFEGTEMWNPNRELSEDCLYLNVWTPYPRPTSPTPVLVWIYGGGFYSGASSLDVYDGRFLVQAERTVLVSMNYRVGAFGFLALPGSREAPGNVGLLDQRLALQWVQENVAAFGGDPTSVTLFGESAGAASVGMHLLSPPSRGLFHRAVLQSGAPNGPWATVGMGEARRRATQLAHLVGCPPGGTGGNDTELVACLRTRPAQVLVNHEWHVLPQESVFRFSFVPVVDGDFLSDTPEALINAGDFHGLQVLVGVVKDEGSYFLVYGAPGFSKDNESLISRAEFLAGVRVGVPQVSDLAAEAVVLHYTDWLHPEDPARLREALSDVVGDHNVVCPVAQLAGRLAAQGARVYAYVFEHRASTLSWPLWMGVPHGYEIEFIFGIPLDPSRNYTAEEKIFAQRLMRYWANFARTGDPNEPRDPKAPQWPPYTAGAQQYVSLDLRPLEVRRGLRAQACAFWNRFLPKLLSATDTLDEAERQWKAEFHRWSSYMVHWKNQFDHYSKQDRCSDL

CC(C)(C)NCC(O)COc1cccc2c1C[C@H](O)[C@H](O)C2 (stereo partly drawn)
inactive: Potency [1] | Potency [2] | Potency [3] | Potency [4]

CC(C)(C)OC(=O)c1ccccc1C(=O)O
inactive: Potency [1] | Potency [2] | Potency [3] | Potency [4]

c1ccc(CN(Cc2ccccc2)Cc2ccccc2)cc1
inactive: Potency [1] | Potency [2] | Potency [3] | Potency [4]

CCCCOC(=O)[C@@H](C)Oc1ccc(Oc2ccc(C(F)(F)F)cn2)cc1
inactive: Potency [1] | Potency [2] | Potency [3] | Potency [4]

CN(CCCN1c2ccccc2CCc2ccccc21)CC(=O)c1ccc(Cl)cc1
inactive: Potency [1] | Potency [2] | Potency [3] | Potency [4]

O=S(=O)(O)c1ccccc1/C=C/c1ccc(-c2ccc(/C=C/c3ccccc3S(=O)(=O)O)cc2)cc1
inactive: Potency [1] | Potency [2] | Potency [3] | Potency [4]

CCC(CO)(CO)COCC(CC)(CO)CO
inactive: Potency [1] | Potency [2] | Potency [3] | Potency [4]

CC(=O)NC(=O)c1ccccc1O
inactive: Potency [1] | Potency [2] | Potency [3] | Potency [4]

CC1(C)O[C@@H]2C[C@H]3[C@@H]4CCC5=CC(=O)CC[C@]5(C)[C@@]4(F)[C@@H](O)C[C@]3(C)[C@]2(C(=O)CCl)O1
inactive: Potency [1] | Potency [2] | Potency [3] | Potency [4]

CCCCCC(C)OC(=O)COc1ccc(Cl)c2cccnc12 (stereo not drawn)
inactive: Potency [1] | Potency [2] | Potency [3] | Potency [4]

C=CC(=O)OCCn1c(=O)n(CCOC(=O)C=C)c(=O)n(CCOC(=O)C=C)c1=O
inactive: Potency [1] | Potency [2] | Potency [3] | Potency [4]

O=C1C(=O)c2ccccc2C(O)=C1C1CCC(c2ccc(Cl)cc2)CC1 (stereo not drawn)
inactive: Potency [1] | Potency [2] | Potency [3] | Potency [4]

CC(=O)O[C@@H]1C[C@@H]2CC[C@@]1(C)C2(C)C
inactive: Potency [1] | Potency [2] | Potency [3] | Potency [4]

Nc1ccc(C(=O)NCC(=O)O)cc1
inactive: Potency [1] | Potency [2] | Potency [3] | Potency [4]

Cn1c(=O)c2c(ncn2CC(=O)O)n(C)c1=O
inactive: Potency [1] | Potency [2] | Potency [3] | Potency [4]

CCCCCCCCCCCC(C)=O
inactive: Potency [1] | Potency [2] | Potency [3] | Potency [4]

O=C(Nc1ccc(Oc2ccc(Cl)cc2)c(Cl)c1)c1cc(I)cc(I)c1O
inactive: Potency [1] | Potency [2] | Potency [3] | Potency [4]

O=c1cc(CO)occ1O
inactive: Potency [1] | Potency [2] | Potency [3] | Potency [4]

CCOC(=O)[C@H](CCc1ccccc1)N[C@@H](C)C(=O)N1[C@H](C(=O)O)C[C@@H]2CCC[C@@H]21
inactive: Potency [1] | Potency [2] | Potency [3] | Potency [4]

CCCC1CCCC(=O)O1 (stereo not drawn)
inactive: Potency [1] | Potency [2] | Potency [3] | Potency [4]

S=C(SSSSSSC(=S)N1CCCCC1)N1CCCCC1
inactive: activity, negative = inhibition [1] -0.568% [at 23.6 µM] | activity change, negative = inhibition [2] 0.13% [at 23.6 µM] | activity change, negative = inhibition [3] -3% [at 23.8 µM] | activity change, negative = inhibition [4] -2.6% [at 23.6 µM]

O=C(OCCc1ccccc1)c1ccccc1
inactive: Potency [1] | Potency [2] | Potency [3] | Potency [4]

CCC(CC)C(C)CCOC(C)=O (stereo not drawn)
inactive: Potency [1] | Potency [2] | Potency [3] | Potency [4]

CC[N+](C)(CC)CCOC(=O)C(O)(c1ccccc1)C1CCCCC1 (stereo not drawn)
inactive: Potency [1] | Potency [2] | Potency [3] | Potency [4]

CCOC(=O)c1ccccc1O
inactive: Potency [1] | Potency [2] | Potency [3] | Potency [4]

NC(=O)c1ncn([C@@H]2O[C@H](CO)[C@@H](O)[C@H]2O)c1N
inactive: Potency [1] | Potency [2] | Potency [3] | Potency [4]

CC1OCCC1=O (stereo not drawn)
inactive: Potency [1] | Potency [2] | Potency [3] | Potency [4]

CCCCCCOC(=O)CCC
inactive: Potency [1] | Potency [2] | Potency [3] | Potency [4]

CCNC(=O)NCc1cccc(Cl)c1
inactive: Potency [1] | Potency [2] | Potency [3] | Potency [4]

COC(C(=O)O)c1ccccc1 (stereo not drawn)
inactive: Potency [1] | Potency [2] | Potency [3] | Potency [4]

CC(C)=CCC/C(C)=C/C=N/O
inactive: Potency [1] | Potency [2] | Potency [3] | Potency [4]

COc1cc(N)ccc1C
inactive: Potency [1] | Potency [2] | Potency [3] | Potency [4]
